Reference: PubChem BioAssay (Tox21)
Several values for one entry are separate records, joined by “and”; a condition that tells them apart may be missing. Equal entries are not always repeated. Unmarked numbers belong to inactive results. Results filed as inconclusive are left out. A call without a number means that no potency is given here. Activity calls are given as the source filed them. Unless noted, calls come from the whole dose curve; as a rule, active = well fitted curve in the direction sought with a large enough effect in the repeat runs; inconclusive = weak or mixed curves; inactive = no such curve, though single readings can be large; an effect the other way counts as inactive or inconclusive.

What was measured:
[1] = target: Luciferin 4-monooxygenase (Photinus pyralis) (UniProt P08659); experiment: qHTS assay to identify small molecule inhibitors of firefly luciferase (AID 1224835); note: nearly all actives have a fitted effect of over 25% in size; note: potency is the fitted concentration of half-maximal effect
Chain of Luciferin 4-monooxygenase (Photinus pyralis) (P08659 whole entry, looked up): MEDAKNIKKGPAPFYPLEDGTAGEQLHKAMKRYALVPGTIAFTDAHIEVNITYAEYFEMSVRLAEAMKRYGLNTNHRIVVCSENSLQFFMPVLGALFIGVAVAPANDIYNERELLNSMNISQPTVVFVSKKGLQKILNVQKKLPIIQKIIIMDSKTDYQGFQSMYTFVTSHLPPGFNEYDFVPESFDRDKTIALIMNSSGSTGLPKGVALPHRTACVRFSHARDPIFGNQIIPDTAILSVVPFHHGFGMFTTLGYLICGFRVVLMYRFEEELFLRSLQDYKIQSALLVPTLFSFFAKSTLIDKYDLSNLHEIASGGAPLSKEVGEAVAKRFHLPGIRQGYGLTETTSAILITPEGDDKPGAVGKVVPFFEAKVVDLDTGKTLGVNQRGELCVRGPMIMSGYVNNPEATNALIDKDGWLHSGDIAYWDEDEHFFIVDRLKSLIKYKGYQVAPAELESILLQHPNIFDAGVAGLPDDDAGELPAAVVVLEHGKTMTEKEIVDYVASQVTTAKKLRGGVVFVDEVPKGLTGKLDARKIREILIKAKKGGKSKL
Method in brief: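 Inhibition of purified Photinus luciferase is measured by luminescence. Substrate levels (D-luciferin, ATP) sit at their KM values. Each compound is tested in a concentration series.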

[2] = qHTS assay to identify small molecule agonists of the constitutive androstane receptor (CAR) signaling pathway - cell viability counter screen (AID 1224836); note: nearly all actives have a fitted effect of over 45% in size; note: potency is the fitted concentration of half-maximal effect
Method in brief: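 HepG2 cells stably carrying hCAR and a CYP2B6-2.2kb reporter; 15-concentration compounds plus PK11195 (final 0.75 uM), 23 hr at 37 C/5% CO2. Viability read by CellTiter-Fluor fluorescence.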

[3] = qHTS assay to identify small molecule antagonists of the constitutive androstane receptor (CAR) signaling pathway - cell viability counter screen (AID 1224837); note: nearly all actives have a fitted effect of over 45% in size; note: potency is the fitted concentration of half-maximal effect
Method in brief: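 Multiplexed cytotoxicity read-out for the CAR antagonist screen: double-stable HepG2-CYP2B6-hCAR cells co-treated with 50 nM CITCO (final) and compound over 15 concentrations, incubated 23 hr, then assessed by CellTiter-Fluor fluorescence.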

[4] = target: Nuclear receptor subfamily 1 group I member 3 (Homo sapiens) (UniProt Q14994); experiment: qHTS assay to identify small molecule antagonists of the constitutive androstane receptor (CAR) signaling pathway (AID 1224838); note: nearly all actives have a fitted effect of over 40% in size; note: potency is the fitted concentration of half-maximal effect
Chain of Nuclear receptor subfamily 1 group I member 3 (Homo sapiens) (Q14994 whole entry, looked up): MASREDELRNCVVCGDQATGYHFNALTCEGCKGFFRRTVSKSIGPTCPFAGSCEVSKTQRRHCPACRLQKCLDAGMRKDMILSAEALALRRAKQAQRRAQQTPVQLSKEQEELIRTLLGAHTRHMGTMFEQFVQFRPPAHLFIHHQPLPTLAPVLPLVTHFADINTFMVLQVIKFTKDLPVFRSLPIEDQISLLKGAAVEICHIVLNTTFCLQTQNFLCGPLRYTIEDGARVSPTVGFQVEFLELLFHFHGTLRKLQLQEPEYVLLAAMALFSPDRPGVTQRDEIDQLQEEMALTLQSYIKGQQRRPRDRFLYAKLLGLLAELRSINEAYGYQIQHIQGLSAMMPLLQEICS
Method in brief: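 Compounds were titrated across 15 concentrations onto HepG2 cells double-stably expressing hCAR and a CYP2B6-2.2kb reporter, together with 50 nM CITCO (final). After 24 h at 37 C, luciferase activity was measured by luminescence.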

[5] = target: Nuclear receptor subfamily 1 group I member 3 (Homo sapiens) (UniProt Q14994); experiment: qHTS assay to identify small molecule agonists of the constitutive androstane receptor (CAR) signaling pathway (AID 1224839);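 note: HepG2 cells stably carrying human CAR and a CYP2B6 luciferase reporter; nearly all actives have a fitted effect of over 15% in size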
Method in brief: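 HepG2 cells stably co-transfected with hCAR and a CYP2B6-2.2kb luciferase reporter; compounds at 15 concentrations with 0.75 uM PK11195 present. After 24 hr at 37 C, luciferase read by ONE-Glo luminescence.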

[6] = qHTS assay to identify small molecule agonists of the hypoxia (HIF-1) signaling pathway - cell viability counter screen (AID 1224844; calls by dose curve; note: nearly all actives have a fitted effect of over 50% in size; note: potency is the fitted concentration of half-maximal effect)
Method in brief: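 Tox21 10K compounds were added to HRE-bla ME-180 cells (0.5% dialyzed FBS) and incubated 17 hrs at 37C; ATP-based CellTiter-Glo luminescence then reported cell viability in the same wells.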

[7] = qHTS assay to identify small molecule agonists of H2AX (AID 1224845; active = well fitted activation curve with a large enough effect in the signal ratio in the repeat runs, not every such curve was filed as active; the % refers to the signal ratio; note: potency is the fitted concentration of half-maximal effect)
Method in brief: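 Phospho-H2AX Ser139 measured by HTRF (ex 320 nm; em 665 and 620 nm) after 24 hr antibody incubation. Compounds, 15 concentrations, 0.76% DMSO, were applied to CHO-K1 cells for 3hr at 37C before lysis.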

[8] = qHTS assay to identify small molecule agonists of the hypoxia (HIF-1) signaling pathway (AID 1224846; active = well fitted activation curve with a large enough effect in the signal ratio in the repeat runs, not every such curve was filed as active; the % refers to the signal ratio)
Method in brief: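 Steps: seed ME-180 HRE-bla cells (2,000/well, 0.5% dialyzed FBS); incubate 5 hrs at 37C; pin-transfer compounds or DMSO; incubate 17 hrs; add LiveBLAzer B/G substrate CCF4-AM; measure reporter activation by FRET.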

[9] = qHTS RealTime-Glo MT Cell Viability Assay in HEK293 cells - 32 hour (AID 1224868); note: nearly all actives have a fitted effect of over 50% in size; note: potency is the fitted concentration of half-maximal effect
Method in brief: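 Tox21 10K qHTS, HEK293, 600 cells/well, RealTime-Glo reagent co-dispensed with cells; 5 h preincubation, compound by pintool, 37 C, luminescence at 0–40 h.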

[10] = A CellTox Green Cytotoxicity Assay to monitor cytotoxicity in HEK293 cells - 0 hour (AID 1224869); note: nearly all actives have a fitted effect of over 50% in size
Method in brief: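 Cytotoxicity was tracked continuously in HEK293 cells by a DNA-binding dye excluded from viable cells. Compounds were transferred in DMSO 5 h after seeding; fluorescence was recorded at intervals up to 40 h.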

[11] = qHTS RealTime-Glo MT Cell Viability Assay in HepG2 cells - 40 hour (AID 1224870); note: nearly all actives have a fitted effect of over 50% in size; note: potency is the fitted concentration of half-maximal effect
Method in brief: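 Real-time viability: cells seeded at 600 per well together with NanoLuc and cell-permeant prosubstrate, compounds added after 5 h incubation. Luminescence tracked at 0, 8, 16, 24, 32 and 40 h of exposure.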

[12] = qHTS assay to identify small molecule antagonists of the estrogen related receptor signaling pathway with the pleiotropic PPARgamma coactivator (PGC) from Tox21 10K library - cell viability counter screen (AID 1224840; active = well fitted cell-killing curve with a large enough effect in the repeat runs, not every such curve was filed as active; note: nearly all actives have a fitted effect of over 40% in size; note: potency is the fitted concentration of half-maximal effect)
Method in brief: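 Step one, plate 2,000 PGC/ERR cells per well; step two, incubate 6 h at 37 C/5% CO2; step three, pin-transfer compounds; step four, incubate 17.5 h; step five, add CellTiter-Fluor and read fluorescence after 30 min.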

[13] = qHTS assay to identify small molecule antagonists of the estrogen related receptor signaling pathway with the pleiotropic PPARgamma coactivator (PGC) from Tox21 10K library (AID 1224841; call rule not given here; note: potency is the fitted concentration of half-maximal effect)
Method in brief: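 Antagonism in this quantitative HTS is taken from loss of luciferase signal in PGC/ERR cells. Cells (2,000/well) are treated with compounds in DMSO after a 6 h settling period and read by One-Glo luminescence after 18 h.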

[14] = qHTS assay to identify small molecule agonists of the estrogen related receptor signaling pathway with the pleiotropic PPARgamma coactivator (PGC) from Tox21 10K library (AID 1224842); note: nearly all actives have a fitted effect of over 15% in size
Method in brief: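 Luminescence from One-Glo (30 min, room temperature) measured after PGC/ERR cells had 18 h at 37 C with pinned compound (23 nL in DMSO). Cells had been seeded at 2,000 per well and pre-incubated 6 h.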

[15] = qHTS assay to identify small molecule agonists of H2AX - cell viability counter screen (AID 1224847; calls by dose curve; note: nearly all actives have a fitted effect of over 30% in size; note: potency is the fitted concentration of half-maximal effect)
Method in brief: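 CHO-K1 cells plated overnight at 37C, then exposed 3 h at 37C to compounds at 15 concentrations (0.76% DMSO final). Viability by CellTiter-Glo luminescence after 30 min at room temperature.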

[16] = qHTS assay to identify small molecule antagonists of the estrogen related receptor (ERR) signaling pathway from Tox21 library (AID 1224848); note: nearly all actives have a fitted effect of over 50% in size; note: potency is the fitted concentration of half-maximal effect
Method in brief: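 Reading was by luminescence 30 min after ONE-Glo addition. Before that, ERR cells at 2,000 per well had rested 6 h at 37 C/5% CO2 and then received pin-tooled compounds in DMSO for 18 h at 37 C.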

[17] = qHTS assay to identify small molecule agonists of the estrogen related receptor (ERR) signaling pathway from Tox21 library (AID 1224849; calls by dose curve; note: nearly all actives have a fitted effect of over 15% in size); settings: ERR reporter cell line, ONE-Glo luciferase, 18 h; at 92.4 µM (top of the series) unless noted
Method in brief: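 Agonist signal is luciferase luminescence from an ERR reporter cell line treated 18 h at 37 C with DMSO-dissolved compounds, read 30 min after ONE-Glo addition at room temperature.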

[18] = target: Thyrotropin receptor (Homo sapiens) (UniProt P16473); experiment: qHTS assay to identify small molecule agonists of the thyroid stimulating hormone receptor (TSHR) signaling pathway (AID 1224843; calls by dose curve; note: nearly all actives have a fitted effect of over 45% in size; note: potency is the fitted concentration of half-maximal effect)
Chain of Thyrotropin receptor (Homo sapiens) (P16473 whole entry, looked up): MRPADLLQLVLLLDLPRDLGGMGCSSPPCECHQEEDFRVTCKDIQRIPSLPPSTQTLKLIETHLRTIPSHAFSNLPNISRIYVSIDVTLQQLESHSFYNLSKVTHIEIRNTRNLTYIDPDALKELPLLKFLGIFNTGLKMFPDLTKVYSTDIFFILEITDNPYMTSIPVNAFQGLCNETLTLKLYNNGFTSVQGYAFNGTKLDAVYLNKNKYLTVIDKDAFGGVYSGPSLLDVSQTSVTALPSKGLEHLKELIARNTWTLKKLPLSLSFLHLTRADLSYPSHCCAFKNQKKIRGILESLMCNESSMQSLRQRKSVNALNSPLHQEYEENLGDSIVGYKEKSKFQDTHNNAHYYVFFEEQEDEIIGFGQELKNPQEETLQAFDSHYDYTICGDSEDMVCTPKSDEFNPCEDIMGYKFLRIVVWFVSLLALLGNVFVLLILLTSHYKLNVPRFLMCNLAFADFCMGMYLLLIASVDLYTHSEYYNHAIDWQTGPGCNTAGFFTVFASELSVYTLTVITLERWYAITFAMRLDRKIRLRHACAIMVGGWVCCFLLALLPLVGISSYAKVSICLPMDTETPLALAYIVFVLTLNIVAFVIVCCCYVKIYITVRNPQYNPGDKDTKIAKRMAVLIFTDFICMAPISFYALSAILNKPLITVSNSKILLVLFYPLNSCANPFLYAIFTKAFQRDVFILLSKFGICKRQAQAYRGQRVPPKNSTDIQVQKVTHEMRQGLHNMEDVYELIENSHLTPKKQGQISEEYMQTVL
Method in brief: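 HEK293 cells stably bearing the thyrotropin receptor were plated at 800 cells/well and challenged with compound (30 min, RT). Accumulated cAMP was quantified via cAMP-d2 competing for cryptate-tagged antibody.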

[19] = qHTS RealTime-Glo MT Cell Viability Assay in HepG2 cells - 24 hour (AID 1224867); note: nearly all actives have a fitted effect of over 50% in size; note: potency is the fitted concentration of half-maximal effect
Method in brief: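 Cells + NanoLuc/prosubstrate dispensed (600 cells/well) → 5 h at 37 C/5% CO2 → compounds in DMSO transferred → 40 h incubation at 37 C, luminescence read at 0, 8, 16, 24, 32, 40 h.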

Structure (SMILES) | Potency [1] | Potency [2] | Potency [3] | Potency [4] | Potency [5] | Potency [6] | Potency [7] | Potency [8] | Potency [9] | Potency [10] | Potency [11] | Potency [12] | Potency [13] | Potency [14] | Potency [15] | Potency [16] | activity change, positive = activation [17] | Potency [18] | Potency [19]
O=C(Oc1ccccc1)c1ccccc1C(=O)Oc1ccccc1 | inactive | inactive | inactive | inactive | inactive | inactive | inactive | inactive | inactive | inactive | inactive | – | – | – | – | – | – | – | –
O=C(Nc1cccc(Cl)c1)OCC#CCCl | 44.8 µM (active) | 54.5 µM (active) | 38.6 µM (active) | – | – | – | 113 µM (active) | – | 49 µM (active) | inactive | 49 µM (active) | 48.6 µM (active) | 21.7 µM (active) | inactive | inactive | 30.6 µM (active) | -74.2% | – | –
O=[N+]([O-])c1cc(Cl)c(Cl)c(Cl)c1Cl | inactive | inactive | inactive | inactive | inactive | inactive | – | inactive | – | inactive | inactive | – | – | inactive | – | – | -25.7% | inactive | inactive
C=CC(=O)OCC(CO)(COC(=O)C=C)COC(=O)C=C | inactive | 13.7 µM (active) and 54.5 µM (active) | 9.72 µM (active) and 24.3 µM (active) | – | – | 4.38 µM (active) and 17.4 µM (active) | 14.2 µM (active) | – | 3.48 µM (active) | inactive | 12.3 µM (active) and 19.5 µM (active) | 6.13 µM (active) and 12.2 µM (active) | 13.7 µM (active) and 24.3 µM (active) | inactive | inactive | 8.66 µM (active) and 13.7 µM (active) | -68.9% and -80.3% | 6.13 µM (active) and 9.69 µM (active) | 11 µM (active) and 12.3 µM (active)
CCCCCCCCCCCC(=O)NCCCN(C)C | inactive | 61.1 µM (active) | – | – | inactive | 49 µM (active) | – | – | 38.9 µM (active) | inactive | 38.9 µM (active) | 61.1 µM (active) | – | – | 101 µM (active) | – | – | – | 43.6 µM (active)
COc1c(C)c2c(c(O)c1C/C=C(\C)CCC(=O)O)C(=O)OC2 | inactive | inactive | inactive | – | – | 0.151 µM (active) | 0.875 µM (active) | – | – | inactive | inactive | inactive | 2.66 µM (active) | inactive | inactive | inactive | – | – | inactive
CCCCCCCCS(=O)C(C)Cc1ccc2c(c1)OCO2 (stereo not given) | inactive | inactive | inactive | inactive | – | inactive | inactive | inactive | – | – | inactive | inactive | – | – | – | – | – | inactive | inactive
Fc1ccc(C(c2ccc(F)cc2)N2CCN(C/C=C/c3ccccc3)CC2)cc1 | inactive | inactive | inactive | inactive | inactive | – | – | – | 21.3 µM (active) | inactive | inactive | – | – | inactive | – | 23.7 µM (active) | -51.3% [at 42.5 µM] | inactive | –
Oc1ccc(C2(c3ccc(O)cc3)CC3CC2C2CCCC32)cc1 (stereo not given) | inactive | – | 52.3 µM (active) | – | – | 33.3 µM (active) | – | – | 41.9 µM (active) | inactive | inactive | 58.7 µM (active) | – | inactive | 86.2 µM (active) | 58.7 µM (active) | -75.2% | – | inactive
O=C1CCCCCN1SSN1CCCCCC1=O | inactive | inactive | – | 27.3 µM (active) | inactive | 43.6 µM (active) | – | – | inactive | inactive | – | inactive | – | inactive | – | 54.5 µM (active) | -43.7% | inactive | –
Fc1ccc([C@@H]2CCNC[C@H]2COc2ccc3c(c2)OCO3)cc1 | inactive | inactive | inactive | inactive | inactive | inactive | inactive | inactive | – | inactive | – | – | – | – | inactive | – | – | – | –
C[C@H]1[C@H]2CC[C@H]3[C@@H]4CC=C5C[C@@H](N(C)C)CC[C@]5(C)[C@H]4CC[C@]23CN1C | inactive | – | inactive | inactive | inactive | inactive | inactive | inactive | – | inactive | inactive | inactive | inactive | inactive | inactive | inactive | – | inactive | inactive
Nc1ccc2cc(S(=O)(=O)O)cc(O)c2c1N=Nc1ccccc1C(F)(F)F | – | – | – | inactive | inactive | inactive | – | inactive | inactive | inactive | inactive | inactive | – | inactive | – | inactive | 0.11% | – | inactive
CCCC1O[C@@H]2C[C@H]3[C@@H]4CCC5=CC(=O)C=C[C@]5(C)[C@H]4[C@@H](O)C[C@]3(C)[C@]2(C(=O)CO)O1 (stereo not given in full) | – | inactive | inactive | inactive | inactive | 49 µM (active) and 54.9 µM (active) | inactive | – | 24.6 µM (active) and 43.6 µM (active) | inactive | inactive | inactive | 48.6 µM (active) | inactive | – | 27.3 µM (active) and 34.4 µM (active) | -61.9% and -49.1% | – | inactive
CCCCN1C(=O)[C@@H]([C@H](O)C2CCCCC2)NC(=O)C12CCN(Cc1ccc(Oc3ccc(C(=O)O)cc3)cc1)CC2 | – | inactive | – | inactive | inactive | – | inactive | inactive | inactive | inactive | inactive | – | inactive | inactive | inactive | – | -19.3% | inactive | inactive
